Source: PubChem BioAssay
LASV entry inh = blocks Lassa virus binding to or entry into cells; Lassa virus pseudotype entry inhibition, cell reporter; Potency, µM (doses to about 37.9 µM), inactives show at the highest dose activity change, negative = inhibition, most hits filed as inhibitors; actives 1.2% (n = 300,000); calls by dose curve; tested in HEK293 cells; also: potency is read from the fitted curve at half-maximal effect; % is scaled to controls: 0 for no effect and ±100 for the full control effect; nearly all actives have a fitted effect of over 50% in size
Marburg entry inh = Marburg virus entry inhibition; actives 1.8% (n = 300,000); Potency, µM (titrated, usually from 37.8 µM), without a hit: top-dose activity change, negative = inhibition, actives largely listed as inhibitors; Marburg virus pseudotyped entry inhibition, cell reporter; AID 540276; calls by dose curve; tested in HEK293 cells; also: potency is read from the fitted curve at half-maximal effect; % is scaled to controls: 0 for no effect and ±100 for the full control effect
CHX counter = counter-screen hit for Shiga toxin inhibitors, cycloheximide; cell reporter, cycloheximide protein synthesis inhibition counterscreen; max response, %; actives 12% (n = 300,000); in the data active = max response mostly above about 13%, no sharp cut-off; inactive = mostly below about 14%; also: read at 38.3 µM for the half of the compounds with a filed dose; 0% is about no effect
Shiga toxin inh = Shiga toxin inhibition. Vero cells, Shiga toxin protein synthesis inhibition reporter. inhibition, % at 38.7 µM. actives 9.2% (n = 290,000); in the data active = inhibition mostly above about 28%, no sharp cut-off; inactive = mostly below about 43%; also: 0% is about no effect
Active calls of the source: *; ? = inconclusive; . = no result given; [ ] = another dose, or the depositor's remark. The list is not random: actives were taken first. Their share in the collection is about 12%.

SMILES	LASV entry inh	Marburg entry inh	CHX counter	Shiga toxin inh
O=C(Nc1ccc(C(=O)NCCCN2CCCCC2)cc1)C1=CSCCO1	.	.	9	12
COc1c(Cl)cnn(-c2cccc(C)c2)c1=O	.	.	10	-2
COc1ccccc1N1CCN(C(=O)CNC(=O)c2cn(-c3ccccc3OC)c(=O)c3ccccc23)CC1	?	?	14*	26
COc1c(C(=O)Nc2ccc(Br)cn2)ccc2ccccc12	.	.	26*	76*
Cc1ccc(N=Nc2cc(C)ccc2N)cc1	.	.	38*	50*
COc1cccc2cc(C(=O)Nc3ccccc3C)/c(=N/NS(=O)(=O)c3ccccc3)oc12	.	.	11	-6
Nc1c2c(nc3sc4c(c13)CCCC4)-c1ccccc1CC2	11µM*	7.1µM*	50*	97*
CCOc1ccc2nc(NC(=O)c3nc(SCc4ccc(C)cc4)ncc3Cl)sc2c1	27%[46.1 µM]	1%[46.1 µM]	.	.
Cc1c(C(=O)Nc2ccccc2Br)oc2ccc(S(=O)(=O)N3CCCCCC3)cc12	22%[46.1 µM]	.	.	.
Cc1cccc(-c2ncc(CN3CCN(CCC(C)C)C(CCO)C3)cn2)c1 (stereo not given)	-20%	?	1	13
CCCCOC(=O)c1cccc(NC(=O)c2cc3ccccc3o2)c1	5%[46.1 µM]	.	.	.
COc1ccc(NC(=S)N(C)CC2COc3ccccc3O2)cc1 (stereo not given)	.	.	24*	73*
OCC1(Cc2ccccc2)CCN(Cc2cnc(-c3ccc(Cl)cc3)nc2)CC1	?	?	39*	91*
C/C(CC(=O)Nc1ccc(Cl)c(C(F)(F)F)c1)=N\NC(N)=S	?	?	20*	73
O=S(=O)(NCc1cn2ccccc2n1)c1cccs1	.	.	29*	53*
O=C(Oc1ccc(-c2cn3c(n2)SCC3)cc1)c1ccccc1	.	.	12*	11
Cc1ccc(OS(=O)(=O)c2ccccc2)c(/C=N/N=C2\NC(=O)C(C)S2)c1 (stereo not given)	?	11%	12*	26
Cc1c(C(=O)N(C)C)sc2c1c(=O)n(-c1ccccc1C(F)(F)F)c(=O)n2Cc1ccccc1C#N	-3%[46.1 µM]	.	.	.
Cc1ccccc1NC(=O)NCCc1c[nH]c2ccccc12	-30%[46.1 µM]	?	10	13
c1ccc(-c2nc(-c3ccco3)cs2)nc1	6%	?	30*	107*
O=C(COc1ncnc2sccc12)N1CCN(C(=O)c2ccco2)CC1	11%	23%	-3	-12
Fc1ccc(-c2nc3ccncc3[nH]2)cc1	1%	1%	23*	28
CC(C)(Oc1ccc(Cl)cc1)C(=O)O/N=C(\N)c1ccncc1	-21%	16%[46.1 µM]	2	-6
O=C(Nc1ncccc1Cl)c1cc2ccccc2o1	.	.	30*	73*
CN1CCN(NC(=O)c2cn(-c3ccccc3)nc2-c2ccc(OC(F)F)cc2)CC1	7%	7.1µM*	-5	-15
SMILES	LASV entry inh	Marburg entry inh	CHX counter	Shiga toxin inh
Cc1cccc(-n2c(C)cc(C)c(C#N)c2=O)c1	?	6%[46.1 µM]	17*	88*
Cc1cc(C)nc(N/N=C/c2ccccc2OCC(=O)O)n1	?	16%[46.1 µM]	-4	-3
COCCC(=O)N1CCC(Oc2ccc(C(=O)N3CCCC(CCCO)C3)cc2)CC1 (stereo not given)	-3%	-2%	7	-21
CCN(CC)S(=O)(=O)c1cccc(C(=O)Nc2cc(C)cc(C)c2)c1	12%	17%	17*	39*
O=C1N(Cc2ccc(F)cc2)CCN1c1ccc(F)cc1	-1%[46.1 µM]	4%[46.1 µM]	29*	58*
O=C(CNc1c(Br)cc(Br)cc1Br)NN=C1CCCCC1	.	-7%	-3	8
Cc1cccc(-c2noc(-c3cc4ccccc4oc3=O)n2)c1	8%	-1%	29*	85*
Cc1c(C(=O)O)sc2nc(CSc3ncc(C(F)(F)F)cc3Cl)[nH]c(=O)c12	5%	-3%[46.1 µM]	0	-3
CN(C)CCCNC(=S)N(CCN(C)C)Cc1cc2cc3c(cc2[nH]c1=O)OCCO3	-4%[46.1 µM]	?	-1	23
Cc1cc(C)c2c(CC(=O)Nc3nccs3)coc2c1	?	-21%	20*	11
COc1cccc(-c2nc(CS(=O)(=O)CC(=O)NCCCN3CCc4ccccc4C3)c(C)o2)c1	-6%	-2%	-3	-15
O=C(N/N=C/c1cccc([N+](=O)[O-])c1)c1cc[n+](CCO)cc1	.	.	4	-11
c1ccc2c(c1)ncn2CCCOc1ccc2c(c1)CCC2	?	?	19*	98*
Clc1ccc(N=C2SCCS2)cc1	.	.	46*	76*
CCCCN(CC)C(=O)c1cc2c(=O)n3cccc(C)c3nc2s1	4%[46.1 µM]	?	12	17
O=c1cc(CN2CCc3ccccc32)nc2sccn12	?	11%	0	-5
O=C(O)c1ccc(Br)c(S(=O)(=O)N2CCCC2)c1	-40%[14.3 µM]	-9%	5	-11
O=C(Nc1ccccc1)N1CCc2ccccc21	-22%	?	37*	71*
O=C1CCn2nc(-c3ccc(Cl)cc3)cc2N1	-5%	9%	44*	79*
CCOc1ccc(/C=C/C(=O)NC2CCCCC2)cc1	0%	5%	18*	.
O=C(COC(=O)c1ccc(O)cc1O)Nc1nnc(-c2ccccc2)o1	10%[46.1 µM]	-2%	.	.
Cc1ccc(/C=C/C(=O)Nc2nn[nH]n2)o1	7%	6%	-3	-8
Cc1ccc(S(=O)(=O)N2CCN(C(=O)Cn3nc(C(=O)O)c4ccccc4c3=O)CC2)cc1	.	.	-2	-6
Cn1c(CO)c(-c2ccccc2)c2cc([N+](=O)[O-])ccc21	3%	0%	-3	-20
COc1ccc(OCC(=O)O/N=C(\N)Cc2ccc(Cl)cc2Cl)cc1	-8%	?	-3	-8
SMILES	LASV entry inh	Marburg entry inh	CHX counter	Shiga toxin inh
Cc1cc(NC(=O)COC(=O)C2CSC3(C)CCC(=O)N23)ccc1Br (stereo not given)	2%	25%	.	.
Cc1cc2nn(-c3ccc(F)cc3)nc2cc1NC(=O)c1cc(Cl)ccc1Cl	12%[46.1 µM]	?	.	.
O=C(COc1ccccc1)N/N=C/c1cc2c(cc1[N+](=O)[O-])OCO2	-14%	-10%	23*	86
Cc1cc(C)c(NC(=O)CSc2nnc(CNC(=O)c3ccco3)o2)c(C)c1	-3%[46.1 µM]	?	-3	-6
COc1ccc2nc(NC(=O)CSc3nnc(C)n3N)sc2c1	.	.	35*	51*
Cc1cc(C)cc(NC(=O)CS(=O)(=O)c2ccccc2)c1	.	.	-2	21
Cc1ccc(C#N)c(SCc2nnc(-c3ccc(Cl)cc3)o2)n1	?	2.1µM*	78*	128*
COc1ccc(C2CC(c3ccccc3)=NN2C(=O)CSc2ncn[nH]2)cc1 (stereo not given)	10%[46.1 µM]	-1%[46.1 µM]	17*	36
COc1ccc(NC(=O)c2cc(OCCCN(C)C)nn2Cc2ccccc2)cc1	.	.	8	0
Cc1ccc(-c2ccc(C3C(C#N)=C(N)Oc4n[nH]c(C)c43)o2)cc1 (stereo not given)	18%	-4%	32*	50*
COc1ccc(-c2ccc(-c3noc(C)n3)c(OC)n2)cc1	17%	?	23*	62
